Inconclusive results are not listed. Activity calls are given as the source filed them. Calls follow the shape of the dose curve; as a rule, active = well fitted curve in the direction sought with a large enough effect; inconclusive = small, poorly fitted or top-dose-only effect, or another doubt; inactive = no such curve, though single readings can be large; an effect the other way counts as inactive or inconclusive.
How the values were obtained:
HACAT = test: qHTS assay to identify novel small-molecules to repurpose for Merkel cell carcinoma treatment (AID 1296009); details: MCC and control cell lines, CellTiter-Glo viability, 72 h; at 44.8 µM (top of the series) unless noted; also: nearly all actives have a fitted effect of over 60% in size
Procedure, shortened: (§1)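 CellTiter-Glo luminescence after 72 hr compound exposure at 37 degree celsius gave cell viability. Libraries NPC and MIPE were run as 8- and 11-point dose responses; RLUs normalized to DMSO (negative) and no-cell (cytotoxicity) controls.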

NIH3T3 = test: as above; details: MCC and control cell lines, CellTiter-Glo viability, 72 h; at 44.8 µM (top of the series) unless noted
Procedure, shortened: as §1

C33A = test: Primary qHTS to identify gynecologic anti-cancer compounds using libraries of approved drugs and bioactive compounds (AID 1345084); details: Gynecologic cancer cell panel viability, ATPlite luminescence, 48 h; series mostly up to 57.5 µM; also: nearly all actives have a fitted effect of over 55% in size
Procedure, shortened: (§2)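 ATP-based viability (ATPlite), 1,000 cells/well, 16 h pre-incubation, 48 h compound at 37 C, 5% CO2, 15 min RT before read.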

CAOV3 = test: as above; details: Gynecologic cancer cell panel viability, ATPlite luminescence, 48 h; series mostly up to 57.5 µM
Procedure, shortened: as §2

CASKI = test: as above; details: Gynecologic cancer cell panel viability, ATPlite luminescence, 48 h; series mostly up to 57.5 µM
Procedure, shortened: as §2

Es-2 = test: as above; details: Gynecologic cancer cell panel viability, ATPlite luminescence, 48 h; series mostly up to 57.5 µM
Procedure, shortened: as §2

HeLa = test: as above; details: Gynecologic cancer cell panel viability, ATPlite luminescence, 48 h; series mostly up to 57.5 µM
Procedure, shortened: as §2

Hek293T = test: as above; details: Gynecologic cancer cell panel viability, ATPlite luminescence, 48 h, control line for the selectivity index; series mostly up to 57.5 µM
Procedure, shortened: as §2

JEG-3 = test: as above; details: Gynecologic cancer cell panel viability, ATPlite luminescence, 48 h; series mostly up to 57.5 µM
Procedure, shortened: as §2

Measured: Potency

CC1C(=O)OCC2=CC[N+]3([O-])CCC(OC(=O)C(C)(O)C1(C)O)C23 (centres undefined)
inactive: all assays above

C=C1[C@@H]2CC[C@@]3(C)[C@H](c4ccoc4)OC(=O)C[C@]13O[C@H]1CC(=O)C(C)(C)[C@H](C(O)C(=O)OC)[C@]12C (some centres undefined)
inactive: HACAT inactive [at 17.4 µM] | NIH3T3 inactive [at 17.4 µM] | C33A | CAOV3 | CASKI | Es-2 | HeLa | Hek293T | JEG-3

CCC/C=C/C=C/C1CC(O)C(O)C(=O)C1CO (centres undefined)
inactive: all assays above

CC/C=C\CC1C(CC(=O)O)CCC1OC1OC(CO)C(O)C(O)C1O (centres undefined)
inactive: all assays above

c1cc(-c2cc(C3CCNCC3)[nH]n2)ccn1
inactive: HACAT inactive [at 17.4 µM] | NIH3T3 inactive [at 17.4 µM] | C33A | CAOV3 | CASKI | Es-2 | HeLa | Hek293T | JEG-3

CC1CCC2(C(=O)O)CCC3(C)C(=CCC4C5(C)CCC(O)C(C)(C(=O)O)C5CCC43C)C2C1(C)O (centres undefined)
inactive: HACAT inactive [at 17.4 µM] | NIH3T3 inactive [at 17.4 µM] | C33A | CAOV3 | CASKI | Es-2 | HeLa | Hek293T | JEG-3

COc1cc(/C=C/C(=O)O)ccc1O[C@@H]1O[C@H](CO)[C@@H](O)[C@H](O)[C@H]1O[C@@H]1OC[C@](O)(CO)[C@H]1O
inactive: HACAT inactive [at 17.4 µM] | NIH3T3 inactive [at 17.4 µM] | C33A | CAOV3 | CASKI | Es-2 | HeLa | Hek293T | JEG-3

COC(=O)c1cc(OC)cc(OC)c1C(=O)c1c(OC)cc2c(c1O)C1CCC(O)C(C)(O2)O1 (centres undefined)
inactive: HACAT inactive [at 17.4 µM] | NIH3T3 inactive [at 17.4 µM] | C33A | CAOV3 | CASKI | Es-2 | HeLa | Hek293T | JEG-3

C=CC(C)(O)CC/C=C(\C)C1CC=C(C)C(=O)O1 (centres undefined)
inactive: all assays above

COc1cc(C(=O)OCC2=CCC3C(C(=O)O)=COC(O[C@@H]4O[C@H](CO)[C@@H](O)[C@H](O)[C@H]4O)C23)ccc1O (some centres undefined)
inactive: HACAT inactive [at 17.4 µM] | NIH3T3 inactive [at 17.4 µM] | C33A | CAOV3 | CASKI | Es-2 | HeLa | Hek293T | JEG-3

CCN(CCN(C)C)C(=O)CNCc1cc(C(N)=O)ccn1
inactive: all assays above

CC1(C)C[C@@H]2[C@H](C1)[C@@]1(C)C[C@]13C(O)OC[C@]3(O)[C@H]2O (some centres undefined)
inactive: all assays above

COc1ccc(CCc2nc3cc(-c4c(C)noc4C)ccc3n2C[C@H](C)N2CCOCC2)cc1Cl
inactive: all assays above

COc1cc(CO)cc(OC)c1O[C@@H]1O[C@H](CO)[C@@H](O)[C@H](O)[C@H]1O
inactive: all assays above

C/C=C1/[C@H](O[C@@H]2O[C@H](CO)[C@@H](O)[C@H](O)[C@H]2O)OC=C(C(=O)OC)[C@H]1CC(=O)OCCc1ccc(O)c(O)c1
inactive: HACAT inactive [at 17.4 µM] | NIH3T3 inactive [at 17.4 µM] | C33A | CAOV3 | CASKI | Es-2 | HeLa | Hek293T | JEG-3

C[C@@H]1O[C@@H](O[C@H]2[C@@H]3C=CO[C@@H](O[C@@H]4O[C@H](CO)[C@@H](O)[C@H](O)[C@H]4O)[C@@H]3[C@@]3(CO)O[C@@H]23)[C@H](O)[C@H](OC(=O)/C=C/c2ccc(O)c(O)c2)[C@H]1O
inactive: HACAT inactive [at 17.4 µM] | NIH3T3 inactive [at 17.4 µM] | C33A | CAOV3 | CASKI | Es-2 | HeLa | Hek293T | JEG-3
